Results published in PubChem BioAssay AID796 (Columbia University Molecular Screening Center, 2007).
About 410 (0.44%) of roughly 94,000 compounds were called active.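 How the source made its calls: active means inhibition above about 30% together with a positive call from visual inspection of the well image (limit read from the data); inconclusive means inhibition above a set limit but visual check negative; inactive means inhibition not above a set limit, visual check negative.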 What follows is part of a selection rich in actives, with near analogues and random picks from the rest.

Experiment: inhibitors of IL-1B driven NFkB p65 nuclear import, primary screen, imaging, HUVEC, IL-1B stimulus, high-content imaging (AID 796);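 further: nuclear over cytoplasmic p65 intensity ratio measured by imaging; 0% = IL-1B stimulated DMSO wells and 100% = unstimulated DMSO wells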
Details: HUVEC IL-1B NFkB p65 nuclear translocation imaging; at 2 µM; hits give high values

inhibition, active:
CCOc1ccccc1NC(=O)C1CCCN(C(=O)Nc2ccccc2)C1 (centres undefined) 40.5%
COc1ccc(S(=O)(=O)Nc2ccc(F)cc2)c(C)c1C 74%
COc1ccc(NC(=O)/C(Cl)=C(/Cl)S(=O)Cc2ccc(C)cc2)cn1 (centres undefined) 81.8%
COc1ccccc1C1C2=C(COC2=O)Nc2cc3c(cc21)OCO3 (centres undefined) 39.9%
COc1ccc(OCC(=O)N2CCN(C(=O)c3cccs3)CC2)cc1 42.9%
O=C(CSc1nc2ncccc2[nH]1)Nc1ccc2c(c1)OCCO2 97%

inhibition, inactive:
CC(C)n1c(-c2cccs2)nc2ccccc21 -4.4%
CCCCC(=O)N/N=C(\C)CC(=O)Nc1cc(Cl)ccc1OC -3.2%
Cc1ccccc1N1CCN(CCCOc2ccc3c(C)cc(=O)oc3c2)CC1 -2.5%
Cc1noc(C)c1CSCC(=O)Nc1nc2ccc(Oc3ccccc3)cc2s1 -3.4%
CCCOc1ccccc1C1CC(=O)Nc2cc3c(cc21)OCO3 (centres undefined) -2.7%
O=S1(=O)C=C(SCCN2CCCC2)c2ccccc21 -1.4%
CCN(CC)CCNc1ccc(Cl)cc1[N+](=O)[O-] -11.6%
COc1ccc(/C=N\NC(=O)c2sc(N)nc2C)cc1OC 1.2%
O=C(CSCc1ccc([N+](=O)[O-])cc1)NCCSCc1ccccc1 8.4%
COc1ccc(OCC(=O)N2CCN(C(=O)COc3ccccc3)CC2)cc1 -0.4%
CCOC(=O)c1c(NC(C)=O)sc2c(O)c(Br)ccc12 -8%
COc1ccc(C(=O)NC(=S)Nc2ccccc2N2CCN(S(C)(=O)=O)CC2)cc1OC -15.4%
Cc1cccc(C(=O)Nc2ccccc2N2CCN(c3ccc(F)cc3)CC2)c1 4.6%
COC(=O)c1ccc(CSc2ccc3nnc(-c4ccccc4)n3n2)o1 -0.1%
COc1cccc(NC(=O)Cc2ccc(C)cc2)c1 3.1%
Cc1cc2c(c(=O)n1C)C(C(C)C)C(C#N)=C(N)O2 (centres undefined) 3.4%
CC(C)(C)c1ccc(C(=O)CSc2ncn[nH]2)cc1 -29.2%
COc1ccc(/C=C(/NC(=O)c2ccc(C)cc2)c2nc3ccccc3[nH]2)cc1OC -9.9%
S=c1[nH]nc(-c2ccco2)n1/N=C/c1ccc(Br)s1 -1.5%
CCOC(=O)/C(C#N)=C\c1c(C)cc(C)c(COC(C)=O)c1C 8.2%
O=C(CSc1nnc(-c2c[nH]c3ccccc23)o1)c1ccccc1 11.5%
C=CCn1c(COc2ccccc2C)nnc1SCC(=O)O -19.2%
CCN1CCN(C(=O)C2(NC(=O)Nc3cccc(F)c3)CCCCC2)CC1 9.4%
CCCOC(=O)Nc1sc2c(c1C(=O)OCC)CCC2 4.6%
CC(=O)Nc1ccc(C(=O)CSc2nnc(Cc3ccccc3)o2)cc1 -5.2%
CC(C)(C)NS(=O)(=O)CC12CCC(CC1=O)C2(C)C (centres undefined) 12.7%
Cc1ccc(N)cc1-n1c(C)ccc1C 4.3%
CC(=O)Nc1ccc(S(=O)(=O)N2CCN(C(=O)c3ccccc3F)CC2)cc1 -10.6%
O=C(CNC(=O)c1cc2c(s1)CCC2)Nc1ccccc1Br -43.6%
COc1cc(C(=O)N2CCN(C/C=C/c3ccccc3)CC2)cc(OC)c1C -3.7%
COC(=O)c1c(-c2cccs2)csc1NC(=O)CSc1ncnc2sc(C)c(C)c12 -10.3%
NS(=O)(=O)c1ccc(Nc2nc(-c3ccccc3)cs2)cc1 18.6%
Cc1cccc(NC(=O)c2ccccc2NC(=O)C(C)(C)C)n1 -6.8%
Cc1ccc(NC(=S)Nc2ncccc2C)c(C)c1 8.4%
CC(=O)c1nn(-c2cccc(Br)c2)cc1C(=O)c1cccc2ccccc12 -11.3%
Cc1nc(C)c(C(=O)N(c2ccc(C)c(C)c2)C(C(=O)NCc2ccco2)c2ccccc2)s1 (centres undefined) -3.5%
CCc1ccccc1NC(=O)CSc1nnc([C@@H](NC(=O)OC(C)(C)C)C(C)CC)o1 (some centres undefined) -19.4%
COc1ccc(C2CC(c3cccs3)=Nc3ccccc3S2)cc1OC (centres undefined) -4%
N#C/C(=C/c1ccc(Cl)cc1)NC(=O)c1ccccc1 0.7%
Cc1ccc(-c2csc(N(Cc3ccco3)C(=O)c3cccs3)n2)cc1 0.8%
Cc1ccc(C(=O)c2c(NC(=O)c3ccncc3)sc3c2CCCC3)cc1 2.2%
Cc1nc2c(-c3ccc(F)cc3)c(C)nn2c(C)c1CCC(=O)NCc1ccco1 8.1%
O=C1NC(c2cc3c(cc2Cl)OCO3)Oc2ccccc21 (centres undefined) -2.5%
Cc1ccc(C(c2nnnn2CS(=O)(=O)c2ccc(C)cc2)N2CCC(C)CC2)cc1 (centres undefined) -0.3%
Fc1ccc(CNc2nc3ccccc3n3nnnc23)cc1 -20.9%
CCCNC(=S)NC1CC2CCCC(C1)N2CC(C)C (centres undefined) -10.2%
Cc1ccccc1NC(=O)C(C)c1ccc(-c2ccccc2)c(F)c1 (centres undefined) -13%
O=C(NCCc1ccccc1)c1ccc(NC2=NC3CS(=O)(=O)CC3S2)cc1 (centres undefined) 0.8%
Cc1cc(C)n(C(=O)CCNC(=O)c2ccccc2Cl)n1 0.3%
CN(C)c1ccnc2sc3c(=O)n(-c4ccc(Cl)cc4)cnc3c12 -8.3%
c1ccc(COc2ccccc2CNCc2cccnc2)cc1 -12.3%
Cc1n[nH]c(=O)n1-c1ccc(Oc2ccccc2)cc1 3.9%
Cc1ccc(-n2c(=O)cc(N3CCN(Cc4ccccc4)CC3)[nH]c2=O)cc1 -36.5%
